Values joined by “and” are separate entries in the source; they are usually repeats but may differ in a detail not shown here. Equal entries are not always repeated. Screen size: about 5,500 compounds; about 2,000 (36%) were called active. Inconclusive results (about 18%) are left out. Rule as the data show it: active = normalized growth mostly below about 0.91 (no sharp cut-off); inconclusive = no clear call, values can overlap the other calls; inactive = mostly above about 0.92. The list shows a part of the results.
Assay: chemical genetic growth profiling, strain panel (AID 1159580);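 also: tested at 20 µM; growth read once vehicle control cultures reached saturation at 30 °C; 1 = growth at the plate median or of vehicle wells; lower values mean less growth of the strain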
Details: S. cerevisiae deletion strains, growth OD

Measured: normalized growth

Cc1ccc(O)cc1
inactive: locus YAL013W, strain DEP1, hits give low values 1.02 | locus YAL021C, strain ccr4, hits give low values 1.04 | locus YAL026C, strain drs2, hits give low values 1.03 | locus YAL030W, strain snc1, hits give low values 1.02 | locus YBL061C, strain skt5, hits give low values 1.02 | locus YBR009C, strain hhf1, hits give low values 1.03 | locus YBR021W, strain FUR4, hits give low values 1.07 | locus YBR023C, strain chs3, hits give low values 1.02 | locus YBR171W, strain sec66, hits give low values 1.02 | locus YBR229C, strain ROT2, hits give low values 1.02 | locus YBR231C, strain swc5, hits give low values 0.992 | locus YBR279W, strain paf1, hits give low values 1.02 | locus YCL011C, strain gbp2, hits give low values 1.02 | locus YCL016C, strain dcc1, hits give low values 1.01 | locus YCL029C, strain bik1, hits give low values 0.985 | locus YCL061C, strain MRC1, hits give low values 1.02 | locus YCL069W, strain vba3, hits give low values 1.02 | locus YCR088W, strain abp1, hits give low values 1.01 | locus YDL005C, strain med2, hits give low values 1.03 | locus YDL035C, strain GPR1, hits give low values 1.01 | locus YDL040C, strain nat1, hits give low values 1.01 | locus YDL074C, strain BRE1, hits give low values 1.03 | locus YDL101C, strain DUN1, hits give low values 1.03 | locus YDL134C, strain PPH21, hits give low values 1.05 | locus YDL185W, strain tfp1, hits give low values 0.99 | locus YDL192W, strain arf1, hits give low values 1.04 | locus YDR001C, strain nth1, hits give low values 1.02 | locus YDR069C, strain doa4, hits give low values 1.04 | locus YDR101C, strain arx1, hits give low values 0.98 | locus YDR137W, strain rgp1, hits give low values 1.04 | locus YDR159W, strain sac3, hits give low values 1 | locus YDR162C, strain NBP2, hits give low values 1.03 | locus YDR195W, strain ref2 1.01 | locus YDR297W, strain sur2, hits give low values 1.03 | locus YDR318W, strain mcm21, hits give low values 1.01 | locus YDR334W, strain swr1, hits give low values 1.02 | locus YDR335W, strain msn5, hits give low values 1.02 | locus YDR388W, hits give low values 1.02 | locus YDR392W, strain spt3, hits give low values 0.916 | locus YDR502C, strain sam2, hits give low values 0.979 | locus YEL003W, strain gim4, hits give low values 1.01 | locus YEL037C, strain rad23, hits give low values 1.01 | locus YEL061C, strain CIN8 (second series), hits give low values 1.01 | locus YEL061C, strain CIN8, hits give low values 1.02 | locus YER015W, strain faa2, hits give low values 1.01 | locus YER016W, strain bim1, hits give low values 1.01 | locus YER110C, hits give low values 0.991 | locus YER111C, strain swi4, hits give low values 1.01 | locus YER155C, strain BEM2 (second series), hits give low values 1.03 | locus YER155C, strain BEM2, hits give low values 1.02 | locus YER167W, strain BCK2, hits give low values 1.03 | locus YFR010W, strain ubp6, hits give low values 1.02 | locus YGL078C, strain dbp3, hits give low values 0.989 | locus YGL086W, strain mad1, hits give low values 1.01 | locus YGL167C, strain pmr1, hits give low values 1.01 | locus YGL173C, strain kem1, hits give low values 1.04 | locus YGL227W, strain vid30, hits give low values 1.02 | locus YGL240W, strain doc1, hits give low values 1.02 | locus YGL248W, strain PDE1, hits give low values 1.07 | locus YGL253W, strain hxk2, hits give low values 1.03 | locus YGR135W, strain pre9, hits give low values 1.01 | locus YGR229C, strain SMI1, hits give low values 1.04 | locus YGR252W, strain gcn5, hits give low values 0.966 | locus YHR013C, strain ard1, hits give low values 1.02 | locus YHR027C, strain rpn1, hits give low values 1.02 | locus YHR030C, strain SLT2, hits give low values 1.03 and 1 | locus YHR079C, strain IRE1 (second series), hits give low values 1.01 | locus YHR079C, strain IRE1, hits give low values 1 | locus YHR094C, strain hxt1, hits give low values 0.99 | locus YHR129C, strain ARP1, hits give low values 1.03 | locus YHR142W, strain chs7, hits give low values 1.03 | locus YHR200W, strain rpn10, hits give low values 1.01 | locus YIL066C, strain RNR3, hits give low values 1.06 | locus YIL073C, strain SPO22, hits give low values 1.03 | locus YIL125W, strain kgd1, hits give low values 0.994 | locus YIR030C, strain dcg1, hits give low values 1.01 | locus YJL092W, strain hpr5, hits give low values 1.02 | locus YJL095W, strain BCK1 (second series), hits give low values 1.01 | locus YJL095W, strain BCK1, hits give low values 1.07 and 1.02 | locus YJL115W, strain asf1, hits give low values 1.01 | locus YJL129C, strain trk1, hits give low values 1.01 | locus YJL134W, strain LCB3, hits give low values 1.02 | locus YJL154C, strain vps35, hits give low values 1.03 | locus YJL164C, strain tpk1, hits give low values 1.02 | locus YJL166W, strain qcr8, hits give low values 1.02 | locus YJL168C, strain set2, hits give low values 0.994 | locus YJL187C, strain SWE1 (second series), hits give low values 1.04 | locus YJR043C, strain POL32, hits give low values 1.01 | locus YJR066W, strain TOR1, hits give low values 0.987 | locus YKL009W, strain mrt4, hits give low values 1.01 | locus YKL068W, hits give low values 1 | locus YKL085W, strain MDH1 (second series), hits give low values 1 | locus YKL085W, strain MDH1, hits give low values 1 | locus YKL160W, strain elf1, hits give low values 1.01 | locus YKR001C, strain vps1, hits give low values 0.998 | locus YKR026C, strain gcn3, hits give low values 1.02 | locus YKR091W, strain srl3, hits give low values 1.02 | locus YLL001W, strain dnm1, hits give low values 0.984 | locus YLL026W, hits give low values 1.01 | locus YLL041C, strain sdh2, hits give low values 1.02 | locus YLR027C, strain aat2, hits give low values 1.03 | locus YLR039C, strain RIC1, hits give low values 1.05 | locus YLR058C, strain SHM2, hits give low values 1.04 | locus YLR102C, strain apc9, hits give low values 0.993 | locus YLR113W, strain HOG1, hits give low values 1.01 | locus YLR221C, strain rsa3, hits give low values 1.03 | locus YLR258W, strain gsy2, hits give low values 1.01 | locus YLR262C, strain YPT6 (second series), hits give low values 1.04 | locus YLR262C, strain YPT6, hits give low values 1.07 | locus YLR268W, strain sec22, hits give low values 0.998 | locus YLR320W, strain mms22, hits give low values 1.02 | locus YLR330W, strain CHS5, hits give low values 1.03 | locus YLR342W, strain FKS1 (second series), hits give low values 1.08 | locus YLR342W, strain FKS1, hits give low values 1.02 | locus YLR357W, strain rsc2, hits give low values 1.01 | locus YLR370C, strain arc18, hits give low values 1.01 | locus YLR371W, strain rom2, hits give low values 1.02 | locus YLR384C, strain iki3, hits give low values 1.02 | locus YLR418C, strain cdc73, hits give low values 1.04 | locus YML016C, strain PPZ1, hits give low values 1.04 | locus YML032C, strain rad52, hits give low values 1 | locus YML120C, strain ndi1, hits give low values 1.01 | locus YML124C, strain tub3, hits give low values 0.999 | locus YMR058W, strain fet3, hits give low values 1.03 | locus YMR078C, strain ctf18, hits give low values 1 | locus YMR125W, strain sto1, hits give low values 1.03 | locus YMR129W, hits give low values 1.01 | locus YMR205C, strain PFK2, hits give low values 1.03 | locus YMR223W, strain ubp8, hits give low values 1.02 | locus YMR231W, strain pep5, hits give low values 1.02 | locus YMR263W, strain SAP30, hits give low values 1.02 | locus YMR307W, strain GAS1, hits give low values 1.13 | locus YNL067W, strain RPL9B, hits give low values 1.02 | locus YNL071W, strain lat1, hits give low values 1.02 | locus YNL128W, strain TEP1, hits give low values 1.02 | locus YNL183C, strain NPR1, hits give low values 0.951 | locus YNL209W, strain ssb2, hits give low values 1.01 | locus YNL233W, strain BNI4, hits give low values 1.05 | locus YNL248C, strain rpa49, hits give low values 1.03 | locus YNL250W, strain rad50, hits give low values 0.996 | locus YNL271C, strain bni1, hits give low values 0.994 | locus YNL298W, strain CLA4, hits give low values 1 | locus YNL307C, strain MCK1, hits give low values 1.01 | locus YNL322C, strain KRE1 (second series), hits give low values 1.02 | locus YNR049C, strain mso1, hits give low values 1.02 | locus YNR052C, strain pop2, hits give low values 0.997 | locus YOL006C, strain TOP1, hits give low values 1.01 | locus YOL012C, strain htz1 1.54 | locus YOL147C, strain pex11, hits give low values 1.01 | locus YOR001W, strain rrp6, hits give low values 0.984 | locus YOR061W, strain CKA2, hits give low values 1.02 | locus YOR069W, strain VPS5, hits give low values 1.02 | locus YOR070C, strain gyp1, hits give low values 1.01 | locus YOR080W, strain dia2, hits give low values 1.01 | locus YOR083W, strain WHI5, hits give low values 1.01 | locus YOR106W, strain vam3, hits give low values 1.01 | locus YOR136W, strain idh2, hits give low values 0.99 | locus YOR144C, strain elg1, hits give low values 0.999 | locus YOR184W, strain ser1, hits give low values 1.02 | locus YOR231W, strain MKK1, hits give low values 0.993 | locus YOR265W, strain rbl2, hits give low values 1.03 | locus YOR270C, strain vph1, hits give low values 1.08 | locus YOR290C, strain snf2, hits give low values 1.02 | locus YOR316C, strain cot1, hits give low values 0.999 | locus YPL051W, strain arl3, hits give low values 1.01 | locus YPL055C, strain LGE1, hits give low values 1.05 | locus YPL078C, strain atp4, hits give low values 1.02 | locus YPL106C, strain sse1, hits give low values 1.01 | locus YPL240C, strain hsp82, hits give low values 1.01 | locus YPL241C, strain CIN2, hits give low values 1.01 | locus YPL256C, strain CLN2, hits give low values 1.03 | locus YPR119W, strain clb2, hits give low values 0.995 | locus YPR141C, strain kar3, hits give low values 1 | locus YPR163C, strain tif3, hits give low values 1 | locus YPR167C, strain met16, hits give low values 1.02 | strain wtn01, hits give low values 1.03
